Unmarked numbers belong to inactive results. Records with an inconclusive call do not appear. The source made the active and inactive calls. Unless noted, calls follow the shape of the dose curve; as a rule, active = well fitted curve in either direction with a large enough effect (not every such curve was filed as active); inconclusive = small, poorly fitted or top-dose-only effect, or another doubt; inactive = flat fitted curve, though single readings scatter.
How the values were obtained:
[1] = molecular target: Lysosomal acid glucosylceramidase (Homo sapiens) (UniProt P04062); experiment: Glucocerebrosidase-p2 (AID 348; in the data active = potency below about 10 µM; also: potency is read from the fitted curve at half-maximal effect); conditions: purified GBA, blue fluorogenic substrate, 40 min
In short: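 Normal human glucocerebrosidase (0.2 nM) with blue fluorogenic substrate (80 uM final) in citrate/phosphate pH 5.9 with 10mM sodium taurocholate, 0.01% tween-20; 40 min RT, NaOH/glycine stop; fluorescence Ex 365/Em 440; AC50 from a titration from 0.6 nM upwards.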

[2] = AP1 Signaling Pathway (AID 357); conditions: ME-180 AP-1-bla reporter, EGF-induced, beta-lactamase ratio, 5 h; at 7.69 µM (top of the series) unless noted;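 also: ME-180 reporter cells stimulated with EGF at its EC50 level; % is scaled to controls: 0 for no effect and ±100 for the full control effect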
In short: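 Read-out was the 460nm/530nm emission ratio (excitation 405nm) after CCF4 loading for 2.5 hours at room temperature. Cells carried an AP-1-driven beta-lactamase reporter, were stimulated with EC50 EGF plus compound for 5 hours, and AC50 values came from titrations.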

[3] = molecular target: Cytochrome P450 1A2 (Homo sapiens) (UniProt P05177); experiment: p450-cyp1a2 (AID 410; calls by dose curve; also: potency is read from the fitted curve at half-maximal effect;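 as to activity change, negative = inhibition: -100% = full effect of reference inhibitor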); conditions: recombinant CYP1A2, luciferin-ME demethylation, luminescence; series mostly up to 11.4 µM
In short: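 Read-out is luminescence from luciferin produced by CYP1A2 demethylation of Luciferin-ME (100uM, at Km). Detection reagent stopped the 60 min NADPH-dependent reaction; signals were normalized to 57 uM furafylline.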

[4] = NFAT Signaling Pathway (AID 444); conditions: Jurkat NFAT-bla M1, carbachol, beta-lactamase ratio, 5 h; at 7.69 µM (top of the series) unless noted;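 also: carbachol stimulus at about its EC50 of 1 µM final; % is scaled to controls: 0 for no effect and ±100 for the full control effect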
In short: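 Read-out: CCF4 FRET ratio (460 nm/530 nm) after 1 h RT dye loading, used for %activity and AC50 from titration series. Cells: Jurkat NFAT-β-lactamase/M1 line, treated with compound plus 1 uM carbachol for 5 h, 37 °C.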

[5] = Stat Signaling Pathway (AID 446); conditions: ME-180 (cervical carcinoma) SIE beta-lactamase reporter, IL-6 stimulated, 5 h; at 7.69 µM (top of the series) unless noted;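 also: ME-180 cervical cancer cells given 40 pM IL-6 alongside compound; SIE-controlled beta-lactamase reporter measured as 460/530 nm FRET emission ratio; % is scaled to controls: 0 for no effect and ±100 for the full control effect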
In short: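 Normalization used AC90 stimulation (300 pM IL-6) and AC90 inhibition (125 nM pan-JAK inhibitor at 40 pM IL-6). The underlying signal is SIE-driven beta-lactamase in ME-180 cells after 5 h IL-6 exposure with compound.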

[6] = molecular target: Glucocorticoid receptor (Homo sapiens) (UniProt P04150); experiment: GR-GFP Redistribution (AID 450;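 active = compounds whose dose series gives a full or clear partial fitted curve of increased nuclear translocation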; also: potency is read from the fitted curve at half-maximal effect); conditions: U2OS GR-GFP nuclear translocation, laser cytometry, 2 h
[7] = molecular target: Glucocorticoid receptor (Homo sapiens) (UniProt P04150); experiment: GR-EFC Redistribution (AID 451; calls by dose curve; also: potency is read from the fitted curve at half-maximal effect); conditions: CHO-K1 GR-EFC translocation, beta-gal luminescence, 2 h
In short: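 Translocation of GR-ED fusion to nuclear EA restores b-gal, read by luminescence after 1 h room-temperature detection. Engineered CHO-K1 biosensor cells, 1,000/well, exposed 2 h at 37 C to titrations up to 46 uM final.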

[8] = molecular target: Mitogen-activated protein kinase 10 (Mus musculus) (UniProt Q61831); experiment: JNK3 AlphaScreen Assay (AID 530); conditions: JNK3 lysate, c-Jun phosphorylation; series mostly up to 11.4 µM;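 also: kinase came from lysate of stimulated human HepG2 cells; signal reports phosphorylation of biotinylated GST-cJun 1-79 at Ser73 with 10 µM ATP; % is scaled to controls: 0 for no effect and ±100 for the full control effect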
In short: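 Kinase buffer: 20 mM Tris-HCl pH 7.6, 10 mM MgCl2, 1 mM DTT, 0.1 mM Na3VO4, 0.01% Tween-20; ATP 10 uM. Substrate biotin-GST-cJun(1-79), enzyme from activated HepG2 lysates. Detection by Ser73 phospho-antibody AlphaScreen.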

[9] = molecular target: 3',5'-cyclic-AMP phosphodiesterase 4B (Homo sapiens) (UniProt Q07343); experiment: qHTS Assay for Inhibitors of PDE-IV (AID 607; active = well fitted activation curve with a large enough effect in the main read-out, with a control signal flat, not every such curve was filed as active; also: % of control where 0% means no effect); conditions: HEK293 ACTOne CNG channel cells, membrane potential fluorescence; series mostly up to 22.9 µM
In short: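 HEK293 ACTOne cells with CNG channel (1000/well), endogenous PDE4; membrane potential dye, compounds up to 22.9 uM final. Fluorescence Ex 535/Em 590; RO 20-1724 (100 uM final) as reference.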

[10] = molecular target: Cytochrome P450 2C9 (Homo sapiens) (UniProt P11712); experiment: qHTS Assay for Inhibitors and Substrates of Cytochrome P450 2C9 (AID 883; active = well fitted curve in the direction sought with a large enough effect; an effect the other way counts as inactive or inconclusive; also: nearly all actives have a fitted effect of over 60% in size; also: potency is read from the fitted curve at half-maximal effect); conditions: recombinant CYP2C9, luciferin-H luminescence, 60 min; series mostly up to 11.4 µM
In short: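 Inhibition of CYP2C9 is scored as loss of luminescence, with 57uM sulphaphenazole defining 100% inhibition. Substrate Luciferin-H is used at 100uM, equal to its KM; enzyme at 10nM in 25mM KPO4, 60 min at 37C with NADPH regeneration.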

[11] = molecular target: Cytochrome P450 3A4 (Homo sapiens) (UniProt P08684); experiment: qHTS Assay for Inhibitors and Substrates of Cytochrome P450 3A4 (AID 884; active = well fitted curve in the direction sought with a large enough effect; an effect the other way counts as inactive or inconclusive; also: potency is read from the fitted curve at half-maximal effect; nearly all actives have a fitted effect of over 50% in size); conditions: recombinant CYP3A4, Luciferin-PPXE luminescence; series mostly up to 57.1 µM
In short: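 Luminescent readout of luciferin produced by CYP3A4 (20 nM) dealkylation of Luciferin-PPXE, 25 uM (its KM). NADPH-driven reaction ran 60 min at RT after 10 min compound preincubation; data scaled to 57 uM ketoconazole as 100% inhibition.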

[12] = molecular target: Cytochrome P450 3A4 (Homo sapiens) (UniProt P08684); experiment: qHTS Assay for Activators of Cytochrome P450 3A4 (AID 885; active = well fitted curve in the direction sought with a large enough effect; an effect the other way counts as inactive or inconclusive; also: nearly all actives have a fitted effect of over 65% in size); conditions: recombinant CYP3A4, Luciferin-PPXE luminescence, 60 min; series mostly up to 11.4 µM
In short: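 Human CYP3A4 dealkylates Luciferin-PPXE to luciferin, which luciferase detection converts to light. Substrate was at its KM (25uM), buffer 200mM KPO4, reaction 60 min at RT.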

[13] = molecular target: Cytochrome P450 2D6 (Homo sapiens) (UniProt P10635); experiment: qHTS Assay for Inhibitors and Substrates of Cytochrome P450 2D6 (AID 891; active = well fitted curve in the direction sought with a large enough effect; an effect the other way counts as inactive or inconclusive;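 also: luciferin methyl ether substrate demethylated by CYP2D6 with NADPH regeneration; % is scaled to controls: 0 for no effect and ±100 for the full control effect; nearly all actives have a fitted effect of over 60% in size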); conditions: recombinant CYP2D6, luciferin-ME EGE luminescence; series mostly up to 11.4 µM
In short: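 Luminescent read-out of luciferin formed by 5 nM human CYP2D6 demethylating 30 uM Luciferin-ME EGE (Km level) over 60 min at room temperature after NADPH regeneration addition. Data normalized to full inhibition by 1.43 uM quinidine.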

[14] = molecular target: Cytochrome P450 2C19 (Homo sapiens) (UniProt P33261); experiment: qHTS Assay for Inhibitors and Substrates of Cytochrome P450 2C19 (AID 899; active = well fitted curve in the direction sought with a large enough effect; an effect the other way counts as inactive or inconclusive; also: potency is read from the fitted curve at half-maximal effect; nearly all actives have a fitted effect of over 60% in size); conditions: recombinant CYP2C19, luciferin-H EGE luminescence; series mostly up to 11.4 µM
In short: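 5nM enzyme + 10uM Luciferin-H EGE (=KM), 50mM KPO4; cpd pin-transferred, 10 min 37C; NADPH regen, 60 min 37C; stopped w/ luciferin detection reagent, 20 min; luminescence. Normalized to 57uM ketoconazole (AC100).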

Chain of Cytochrome P450 2C19 (Homo sapiens) (P33261 whole entry, looked up): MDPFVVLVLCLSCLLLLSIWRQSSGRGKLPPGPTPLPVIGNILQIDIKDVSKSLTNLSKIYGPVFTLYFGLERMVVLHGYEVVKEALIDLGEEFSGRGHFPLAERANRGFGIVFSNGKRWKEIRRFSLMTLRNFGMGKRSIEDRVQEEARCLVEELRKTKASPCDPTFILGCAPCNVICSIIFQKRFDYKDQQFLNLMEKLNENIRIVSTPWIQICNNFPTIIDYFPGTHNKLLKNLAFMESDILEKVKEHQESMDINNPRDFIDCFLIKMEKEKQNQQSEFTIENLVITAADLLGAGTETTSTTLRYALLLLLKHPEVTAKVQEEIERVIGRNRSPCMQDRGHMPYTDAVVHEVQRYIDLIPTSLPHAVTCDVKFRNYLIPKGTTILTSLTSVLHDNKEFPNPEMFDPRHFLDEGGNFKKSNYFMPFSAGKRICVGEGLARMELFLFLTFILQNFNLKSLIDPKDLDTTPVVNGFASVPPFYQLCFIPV
Chain of Lysosomal acid glucosylceramidase (Homo sapiens) (P04062 whole entry, looked up): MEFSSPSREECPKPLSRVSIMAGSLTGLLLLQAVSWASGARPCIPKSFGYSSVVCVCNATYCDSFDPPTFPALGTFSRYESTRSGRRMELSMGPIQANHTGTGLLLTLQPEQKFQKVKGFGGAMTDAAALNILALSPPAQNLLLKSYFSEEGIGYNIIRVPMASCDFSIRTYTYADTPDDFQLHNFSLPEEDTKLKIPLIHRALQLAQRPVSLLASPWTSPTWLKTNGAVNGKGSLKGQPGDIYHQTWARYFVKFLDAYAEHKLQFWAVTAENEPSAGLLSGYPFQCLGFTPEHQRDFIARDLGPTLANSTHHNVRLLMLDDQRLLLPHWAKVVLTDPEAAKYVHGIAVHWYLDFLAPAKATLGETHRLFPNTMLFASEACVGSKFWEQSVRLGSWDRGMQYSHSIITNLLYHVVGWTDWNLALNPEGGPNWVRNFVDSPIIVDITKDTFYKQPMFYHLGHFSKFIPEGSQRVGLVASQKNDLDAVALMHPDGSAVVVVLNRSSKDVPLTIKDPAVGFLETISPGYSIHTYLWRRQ
Chain of Cytochrome P450 3A4 (Homo sapiens) (P08684 whole entry, looked up): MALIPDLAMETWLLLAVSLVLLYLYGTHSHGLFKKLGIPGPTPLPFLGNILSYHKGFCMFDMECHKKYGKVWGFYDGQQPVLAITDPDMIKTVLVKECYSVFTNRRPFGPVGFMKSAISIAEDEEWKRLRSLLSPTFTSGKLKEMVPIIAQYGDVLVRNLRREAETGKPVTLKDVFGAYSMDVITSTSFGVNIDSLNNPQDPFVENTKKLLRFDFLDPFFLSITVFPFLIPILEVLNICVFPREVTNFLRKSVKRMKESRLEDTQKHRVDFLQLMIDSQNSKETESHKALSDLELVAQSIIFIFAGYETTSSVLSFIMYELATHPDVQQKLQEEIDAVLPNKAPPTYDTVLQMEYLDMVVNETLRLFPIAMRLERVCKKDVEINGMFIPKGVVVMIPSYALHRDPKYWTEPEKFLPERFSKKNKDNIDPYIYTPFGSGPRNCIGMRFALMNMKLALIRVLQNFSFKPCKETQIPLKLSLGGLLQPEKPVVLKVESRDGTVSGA
Chain of Glucocorticoid receptor (Homo sapiens) (P04150 whole entry, looked up, the tested form may be a part): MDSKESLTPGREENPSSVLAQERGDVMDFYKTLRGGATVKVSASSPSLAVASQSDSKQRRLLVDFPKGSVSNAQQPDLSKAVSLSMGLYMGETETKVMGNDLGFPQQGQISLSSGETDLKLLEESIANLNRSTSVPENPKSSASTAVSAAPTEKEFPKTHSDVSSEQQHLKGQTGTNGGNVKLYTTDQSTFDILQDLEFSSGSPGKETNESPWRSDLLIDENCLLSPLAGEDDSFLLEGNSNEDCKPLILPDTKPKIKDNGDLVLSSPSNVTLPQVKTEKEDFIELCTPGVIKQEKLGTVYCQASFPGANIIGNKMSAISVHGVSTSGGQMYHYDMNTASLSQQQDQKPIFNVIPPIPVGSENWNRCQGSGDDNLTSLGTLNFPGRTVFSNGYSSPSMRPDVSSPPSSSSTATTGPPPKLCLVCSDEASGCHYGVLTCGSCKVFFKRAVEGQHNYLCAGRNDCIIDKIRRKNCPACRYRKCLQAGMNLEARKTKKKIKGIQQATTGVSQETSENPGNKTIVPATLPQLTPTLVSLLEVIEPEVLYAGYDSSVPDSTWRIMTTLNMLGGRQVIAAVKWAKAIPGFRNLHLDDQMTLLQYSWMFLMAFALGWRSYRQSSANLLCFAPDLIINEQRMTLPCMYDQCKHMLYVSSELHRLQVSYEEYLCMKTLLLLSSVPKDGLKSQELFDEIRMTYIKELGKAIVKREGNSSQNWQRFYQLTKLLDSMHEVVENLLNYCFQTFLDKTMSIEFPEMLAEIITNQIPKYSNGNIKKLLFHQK
Chain of Cytochrome P450 1A2 (Homo sapiens) (P05177 whole entry, looked up): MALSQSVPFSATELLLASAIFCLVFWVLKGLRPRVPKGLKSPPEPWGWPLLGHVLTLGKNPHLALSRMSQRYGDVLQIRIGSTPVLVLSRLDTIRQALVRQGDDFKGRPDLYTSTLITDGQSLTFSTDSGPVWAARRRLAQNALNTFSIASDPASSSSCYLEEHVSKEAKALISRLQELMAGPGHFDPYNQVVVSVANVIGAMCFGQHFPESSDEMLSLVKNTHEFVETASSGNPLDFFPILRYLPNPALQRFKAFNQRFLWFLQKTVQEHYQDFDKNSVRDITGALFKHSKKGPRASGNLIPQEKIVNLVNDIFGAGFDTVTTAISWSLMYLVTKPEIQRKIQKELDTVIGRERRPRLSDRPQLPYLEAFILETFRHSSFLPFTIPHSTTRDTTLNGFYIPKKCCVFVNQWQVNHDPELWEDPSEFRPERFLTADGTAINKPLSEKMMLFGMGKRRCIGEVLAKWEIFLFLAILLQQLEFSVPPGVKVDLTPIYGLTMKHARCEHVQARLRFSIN
Chain of Cytochrome P450 2C9 (Homo sapiens) (P11712 whole entry, looked up): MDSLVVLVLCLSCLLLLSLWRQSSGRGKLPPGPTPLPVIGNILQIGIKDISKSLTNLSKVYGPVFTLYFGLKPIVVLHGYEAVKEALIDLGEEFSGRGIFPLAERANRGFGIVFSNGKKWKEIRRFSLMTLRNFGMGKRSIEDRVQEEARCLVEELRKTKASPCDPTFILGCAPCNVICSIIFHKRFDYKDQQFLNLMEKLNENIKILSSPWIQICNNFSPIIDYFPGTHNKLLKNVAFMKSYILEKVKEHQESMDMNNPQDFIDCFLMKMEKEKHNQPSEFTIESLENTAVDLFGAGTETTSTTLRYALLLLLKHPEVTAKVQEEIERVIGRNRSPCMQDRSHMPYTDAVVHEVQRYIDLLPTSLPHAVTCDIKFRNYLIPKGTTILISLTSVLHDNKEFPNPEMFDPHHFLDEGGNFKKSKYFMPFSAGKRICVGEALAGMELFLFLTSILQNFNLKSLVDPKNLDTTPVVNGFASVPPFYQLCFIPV
Chain of 3',5'-cyclic-AMP phosphodiesterase 4B (Homo sapiens) (Q07343 whole entry, looked up): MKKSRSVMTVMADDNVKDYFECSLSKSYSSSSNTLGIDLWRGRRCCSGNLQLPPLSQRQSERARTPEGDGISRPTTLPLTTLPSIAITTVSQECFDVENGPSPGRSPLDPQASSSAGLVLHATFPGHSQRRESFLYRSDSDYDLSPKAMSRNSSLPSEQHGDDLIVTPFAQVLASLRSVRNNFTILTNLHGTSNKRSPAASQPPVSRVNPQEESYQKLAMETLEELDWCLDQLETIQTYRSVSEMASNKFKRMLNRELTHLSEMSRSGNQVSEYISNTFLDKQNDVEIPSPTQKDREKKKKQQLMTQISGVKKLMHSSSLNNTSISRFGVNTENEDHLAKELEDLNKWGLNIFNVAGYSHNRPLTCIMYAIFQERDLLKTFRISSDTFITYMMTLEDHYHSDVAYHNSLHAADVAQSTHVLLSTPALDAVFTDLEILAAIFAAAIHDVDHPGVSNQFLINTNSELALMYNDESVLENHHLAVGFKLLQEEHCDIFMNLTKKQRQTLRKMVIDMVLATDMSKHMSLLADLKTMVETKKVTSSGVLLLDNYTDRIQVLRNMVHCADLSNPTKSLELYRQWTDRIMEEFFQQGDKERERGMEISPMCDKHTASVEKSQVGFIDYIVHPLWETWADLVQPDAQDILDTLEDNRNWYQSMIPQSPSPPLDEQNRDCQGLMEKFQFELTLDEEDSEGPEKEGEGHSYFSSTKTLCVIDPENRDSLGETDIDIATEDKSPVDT
Chain of Cytochrome P450 2D6 (Homo sapiens) (P10635 whole entry, looked up): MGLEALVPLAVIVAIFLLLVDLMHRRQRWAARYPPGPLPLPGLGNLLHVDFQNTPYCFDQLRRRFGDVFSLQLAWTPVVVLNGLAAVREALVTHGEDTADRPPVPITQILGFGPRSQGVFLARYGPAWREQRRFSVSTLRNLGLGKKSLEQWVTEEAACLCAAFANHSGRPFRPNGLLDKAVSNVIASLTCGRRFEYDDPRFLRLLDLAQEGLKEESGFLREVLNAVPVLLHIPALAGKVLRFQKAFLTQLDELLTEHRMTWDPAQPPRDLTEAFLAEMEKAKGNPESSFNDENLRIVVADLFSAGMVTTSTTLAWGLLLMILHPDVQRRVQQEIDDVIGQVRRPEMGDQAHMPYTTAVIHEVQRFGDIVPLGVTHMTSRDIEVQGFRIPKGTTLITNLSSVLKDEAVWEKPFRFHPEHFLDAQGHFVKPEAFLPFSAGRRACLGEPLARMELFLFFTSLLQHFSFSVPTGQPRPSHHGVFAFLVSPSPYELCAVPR

SMILES | Potency [1] | activity change, negative = inhibition [2] | Potency [3] | activity change, negative = inhibition [4] | activity, negative = inhibition [5] | Potency [6] | Potency [7] | Potency [8] | Potency [9] | Potency [10] | Potency [11] | Potency [12] | Potency [13] | activity change, negative = inhibition [3] | Potency [14]
O=CN[C@@H](Cc1cnc[nH]1)C(=O)O | > 11.4 µM | 4.13% | inactive | 2.87% | 0.427% | > 46 µM | > 9.22 µM | inactive | inactive |  |  |  |  |  | 
Cc1cc(=O)oc2c(OS(C)(=O)=O)c(OS(C)(=O)=O)ccc12 | > 11.4 µM | -3.34% | 0.794 µM (active) | 5.12% | 4.16% | > 46 µM | > 9.22 µM | inactive | inactive |  |  |  |  |  | 
O=C(NNC(=O)c1ccncc1)c1ccncc1 | > 11.4 µM | 4.63% | inactive | 6.39% | 2.81% | > 46 µM | > 9.22 µM | inactive | inactive |  |  |  |  |  | 
CC(C)CCC[C@@H](C)[C@@H]1CC[C@@H]2[C@H]3CC[C@H]4C[C@@H](N)CC[C@@]4(C)[C@@H]3CC[C@]21C | > 11.4 µM | 13.1% | inactive | 26.8% | 11.5% | > 46 µM | > 9.22 µM | inactive | inactive |  |  |  |  |  | 
C=CCSc1nc2ccccc2c(=O)n1Cc1ccco1 | > 11.4 µM | -0.523% | 0.0251 µM (active) | 2.6% | -8.01% | > 46 µM | > 9.22 µM | inactive | inactive |  |  |  |  |  | 
Cn1c(=O)c2[nH]c(SCc3ccccn3)nc2n(C)c1=S | > 11.4 µM | -5.29% | 0.0126 µM (active) | 13% | -3.9% | > 46 µM | > 9.22 µM | inactive | inactive | 3.16 µM (active) | 3.98 µM (active) | inactive | inactive |  | 
O=[N+]([O-])c1ccc(Nc2nc3ccccc3s2)cc1 | > 11.4 µM | 18.2% | inactive | -2.36% | 0.26% | > 46 µM | > 9.22 µM | inactive | inactive | 1.26 µM (active) |  | inactive |  |  | 
COc1ccc([C@@H](Nc2ncccn2)c2cc3c(cc2O)OCO3)cc1 | > 11.4 µM | -6.22% |  | 17.5% | -1.19% | > 46 µM | > 9.22 µM | inactive | inactive | 3.16 µM (active) | 2.51 µM (active) | inactive |  | -14.3% [at 2.29 µM] | 0.316 µM (active)
CC1=C/C(=N/O)C([C@H]2C=C(C)CC(C)(C)[C@@H]2O)C(C)(C)C1 (stereo partly specified) | > 11.4 µM | -3.8% | inactive | -18% | 0.535% | > 46 µM | > 9.22 µM | inactive | inactive | 2.51 µM (active) |  | inactive |  |  | 1.58 µM (active)
N#C[C@H](c1ccccc1)N1CCCN([C@@H](C#N)c2ccccc2)C1c1ccccc1O (stereo partly specified) | > 11.4 µM | 8.03% | 3.98 µM (active) | -26.1% | 6.35% | > 46 µM | > 9.22 µM | inactive | inactive | 3.16 µM (active) |  |  |  |  | 0.251 µM (active)
COc1cccc2[nH]c(-c3ccccn3)nc12 | > 11.4 µM | -2.26% | 0.794 µM (active) | 1.67% | 4.98% | > 46 µM | > 9.22 µM | inactive | inactive | inactive |  | inactive |  |  | 2.51 µM (active)
O=c1[nH]c(SCc2c(Cl)c(Cl)c(Cl)c(Cl)c2Cl)nc(=S)[nH]1 | > 11.4 µM | 6.9% | 1 µM (active) | 13.5% | -6.17% | > 46 µM | > 9.22 µM | inactive | inactive | 1.26 µM (active) | 3.16 µM (active) | inactive |  |  | 
NNC(=O)Cc1cccnc1 | > 11.4 µM | -8.16% | 0.631 µM (active) | 7.3% | 3.84% | > 46 µM | > 9.22 µM | inactive | inactive | inactive | 3.16 µM (active) | inactive |  |  | 

Reference: PubChem BioAssay (NCATS)
